In the library only some 9.3% were active in any assay of this set; here they are far more common.
HCMV inh = qHTS Assay for inhibitors of the human cytomegalovirus (HCMV). HFF cells, HCMV-luciferase reporter, 72 h; active compounds read low. activity change, negative = inhibition, % at 57.5 µM. 410,000 tested, 4.5% active. AID 1259415, 2018; in the data active = activity change below about -60%; inconclusive = no clear call, values can overlap the other calls; inactive = above about -39%
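Inhibition of viral replication was scored as loss of reporter luminescence in HFFs infected with HCMV-luciferase (MOI 1 PFU/cell) for 72 h; compounds tested at 2 doses, normalized to buffer and Salinomycin controls.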
Sm TGR inh = qHTS Assay for the Inhibitors of Schistosoma Mansoni Peroxiredoxins. Schistosoma mansoni thioredoxin glutathione reductase (TGR), Q962Y6. purified TGR, DTNB reduction, TNB absorbance 405 nm. Potency, µM (top dose mostly 114 µM), for inactives: at the highest dose activity change, negative = inhibition, hits mostly inhibitors. 360,000 tested, 3% active; note: potency is the fitted concentration of half-maximal effect; nearly all actives have a fitted effect of over 60% in size
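Kinetic colorimetric format: TGR-catalysed, NADPH-driven DTNB reduction monitored via TNB absorbance. Enzyme dispensed at 20 nM; compound exposure 15 min at room temperature before reaction start.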
VACV mCherry inh = qHTS for Stage-Specific Inhibitors of Vaccinia Orthopoxvirus: mCherry Reporter Primary qHTS; Vaccinia virus mCherry reporter infection, fluorescence; Potency, µM (series often up to 36.5 µM), without a hit: top-dose activity change, negative = inhibition, hits mostly inhibitors; 310,000 tested, 0.63% active; AID 720579, 2013; calls by dose curve; tested in A549 cells; note: potency is the fitted concentration of half-maximal effect; nearly all actives have a fitted effect of over 35% in size
Vaccinia Venus = qHTS for Stage-Specific Inhibitors of Vaccinia Orthopoxvirus: Venus Reporter Primary qHTS; Potency, µM (series often up to 36.5 µM), without a hit: at the highest dose activity change, negative = inhibition, most hits filed as inhibitors; 330,000 tested, 0.46% active; Vaccinia virus Venus reporter expression, fluorescence; calls by dose curve; tested in A549 cells; note: potency is the fitted concentration of half-maximal effect; nearly all actives have a fitted effect of over 30% in size
FMDV antiviral = High Throughput Screening for Foot and Mouth Disease Virus Antivirals. 410,000 tested, 1.2% active. AID 1159524, 2015. Potency, µM (highest dose often 57.9 µM), for inactives: at the highest dose activity change, negative = inhibition, usual class: inhibitors. FMDV antiviral cell-based qHTS; calls by dose curve; tested in HEK293T cells; note: read-out not given here; potency is the fitted concentration of half-maximal effect; nearly all actives have a fitted effect of over 45% in size
HCV inhibitor = qHTS Assay for Inhibitors of Hepatitis C Virus (HCV) | Huh7.5.1 HCVcc-Cre infection, luciferase reporter, 44 h | Potency, µM (highest dose often 41.8 µM), inactives show at the top dose activity change, negative = inhibition, most hits filed as inhibitors | 340,000 tested, 3.4% active; note: potency is the fitted concentration of half-maximal effect
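Cells (1,000/well) were plated 4 h before compound, then infected with HCVcc-Cre virus (~0.5 moi). After 44 h further culture, infection was read as luciferase luminescence following a 15 min substrate incubation at room temperature.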
Numbers without * were called inactive; i = inactive; ? = inconclusive; / = no result given; [ ] = another dose, or the depositor's remark. Unless noted, calls come from the whole dose curve; as a rule, active = well fitted curve in the direction sought with a large enough effect; inconclusive = small, poorly fitted or top-dose-only effect, or another doubt; inactive = no such curve, though single readings can be large; an effect the other way counts as inactive or inconclusive. % is set by controls: 0 for no effect and ±100 for the full control effect.

SMILES | HCMV inh | Sm TGR inh | VACV mCherry inh | Vaccinia Venus | FMDV antiviral | HCV inhibitor
COc1ccc(-c2nn(-c3ccccc3)cc2C(=O)N(C)CC(=O)Nc2ccc(N3CCOCC3)cc2)cc1 | -38 | 0% | i | -13% | 4% | 14%
CC(=O)CN1C(=O)NC2(CCCc3ccccc32)C1=O (stereo not drawn) | 0 | 2% | -11% | -8% | -6% | 19%
CC1CCC(NC(=O)C2COc3ccccc3O2)CC1 (stereo not drawn) | 6 | ? | -14% | -21% | 18% | 3%
CC1CCc2c(sc(NC(=O)c3cccs3)c2C(=O)O)C1 (stereo not drawn) | -79* | -12% | / | / | 23% | ?
NC(N)=NS(=O)(=O)c1ccc(NC(=S)NC(=O)/C=C/c2ccccc2)cc1 | 19 | 89µM* | / | / | -11% | 8%
CCCCN(C(=O)CC1CCCC1)c1c(N)n(CCC)c(=O)[nH]c1=O | -4 | 0.56µM* | / | / | 1% | 13%
CCOC(=O)c1c(N)sc2c(OCC)c(Br)ccc12 | -5 | 5% | -22% | -30% | / | 10µM*
CCOC(=O)c1ccccc1NC(=O)N(Cc1ccc(CC)cc1)Cc1cn[nH]c1-c1ccc(OC)cc1 | -63* | 0% | ? | ? | ? | /
COc1ccc(C(C)=O)cc1COc1ccc(-n2cnnn2)cc1 | 29 | 20µM* | / | -24% | -10% | 10µM*
Cc1ccc(-c2csc(=S)n2CC(=O)OCC(=O)NCc2ccco2)cc1 | 47 | 40µM* | / | / | ? | ?
COc1ccc(NC(=O)c2csc(Cc3ccc(Cl)cc3)n2)cc1 | ? | -3% | / | / | -5% | -3%
CCc1nnc(N/N=C/c2ccccc2F)n1N | -80* | 1% | ? | ? | 18% | -2%
CCCN(CC)c1ncnc2[nH]ncc12 | -65* | / | -9% | -7% | -9% | 0%
C=C1C(=O)C2=CC1CCC(=O)C1(C)CCC(OC(C)=O)C(C)(C)C1CC2O (stereo not drawn) | -99* | / | 2.5µM* | 4µM* | 7.9µM* | 11µM*
C/C(=N\NC(=O)c1cccc(C)c1)c1cccc(NC(=O)c2ccco2)c1 | 56 | 3% | -19% | -10% | -8% | -7%
Nc1c(C(=O)NCc2ccc3c(c2)OCO3)c2nc3ccccc3nc2n1CCCN1CCOCC1 | -19 | 33% | ? | ? | / | ?
O=C(COC(=O)CCC(=O)c1ccc(F)cc1)NCc1ccc(Cl)cc1 | -18 | / | -2% | -13% | -5% | 8%
O=C1CCCCC1C(=O)c1cn(-c2ccc(Cl)c(Cl)c2)nn1 (stereo not drawn) | -38 | 1% | -2% | 1% | 65% | 8%
NC(=O)NCc1ccccc1Cl | -10 | 16% | i | -6% | -14% | 3%
O=C(NC(=S)NCc1ccco1)c1ccc(Br)cc1 | -37 | 50µM* | i | -6% | 60% | 22%
CSc1ccc(C(=O)N2CCC(CCC(=O)NC3CC3)CC2)cc1 | 16 | -5% | / | / | -1% | 22%
C=CCOc1ccc(C=CC(=O)c2c(O)c(OC)c(OC)c(OC)c2OC)cc1 | -17 | / | ? | ? | 0% | ?
CC(C)N(C(=O)c1ccc(C(=O)Nc2ccc([N+](=O)[O-])cc2)cc1)C(C)C | / | 3% | -3% | -13% | -19% | 20%
CCN1CCN(c2ncnc3scc(-c4ccc(OC)cc4)c23)CC1 | -32 | 0% | -17% | -6% | -8% | -16%
C=CCNC(=S)Nc1cc(C)ccn1 | -83* | -7% | -18% | -10% | -7% | -9%
SMILES | HCMV inh | Sm TGR inh | VACV mCherry inh | Vaccinia Venus | FMDV antiviral | HCV inhibitor
Cc1ccc(-n2ncc3c2CCCC3NC(=O)CCCN2CCCC2=O)cc1C (stereo not drawn) | -7 | 0% | -11% | -10% | 0% | 10%
CC1(C)Cc2c(C#N)c(SCC(=O)c3ccccc3)nc(N3CCOCC3)c2CS1 | 18 | -21% | -32% | -18% | -12% | ?
Cc1ccccc1-n1nnnc1SCc1cc(=O)n2ccsc2n1 | ? | -1% | / | / | -21% | -14%
COc1ccc(C(=O)NCC(=O)N2CCN(C(=O)c3ccco3)CC2)cc1[N+](=O)[O-] | 38 | / | -9% | 3% | ? | -5%
CCC(Sc1nnc(-c2ccc(C)c(Cl)c2)n1CC)C(=O)Nc1nccs1 (stereo not drawn) | ? | 6% | / | / | 22µM* | ?
CC1(C)SC(=S)N(/N=C/c2ccc(O)cc2)C1N(O)C(=O)Nc1ccc([N+](=O)[O-])cc1 (stereo not drawn) | -14 | 8% | / | ? | 18% | ?
O=[N+]([O-])c1cc(C(F)(F)F)ccc1Sc1ccc2ccccc2n1 | -25 | 9% | i | -15% | / | -8%
CCCNCC(O)Cn1c2ccccc2n2c(=O)cc(C)c(C#N)c12 (stereo not drawn) | -61* | -4% | 1% | -6% | 0% | ?
Cc1sc2cc3c(c(C(=O)c4ccccc4)[n+]2c1C)-c1cccc2cccc-3c12 | -100* | -8% | -24% | -6% | 14µM* | 10µM*
COc1ccc(NC(=O)CN2CCN(S(=O)(=O)c3ccc(Br)cc3)CC2)c(OC)c1 | 5 | -12% | / | / | 0% | -7%
C=CCNc1cc(F)ccc1S(=O)(=O)NCC=C | 6 | / | i | -8% | 67% | -5%
Cc1nc(S(=O)(=O)Cc2ccc(Cl)cc2)nc2c1CCC2 | ? | / | 6% | 3% | 0% | 19%
O=S(=O)(NCc1ccco1)c1ccc2c(c1)Cc1ccccc1-2 | -5 | 7.9µM* | -17% | -14% | 125% | -71%
COc1ccc(NC(=O)c2ccccn2)cc1 | / | -26% | / | -12% | 11µM* | 6%
CCCC(=O)NC(c1ccc(OC)c(OC)c1)c1c(O)ccc2ccccc12 (stereo not drawn) | 45 | -5% | -18% | -10% | 31% | /
Cc1ccc(C)c(OCC(O)CN2CCCCC2C)c1 (stereo not drawn) | -5 | -8% | / | -9% | -11% | ?
O=c1[nH]c(=O)n(Cc2ccco2)c2c1C(C(F)(F)F)(C(F)(F)F)N=C(c1ccc(F)cc1)N2 | 43 | 2% | / | / | 4.5µM* | ?
S=c1[nH]nc(CSCc2ccccc2Cl)n1-c1ccccc1 | 0 | 0% | / | / | 8% | 5%
O=C(CNC(=O)c1ccccc1F)OCC(=O)N1CCCCC1 | -62* | -12% | -8% | -1% | -16% | 9%
Cc1cccc(-n2c(O)c(C=Nc3cc(O)ccc3C)c3ccccc3c2=O)n1 | ? | 1% | -2% | -11% | -17% | 5%
CN(C(=O)c1cccc(NC(=O)Cc2ccc(NC(=O)C3CCCN(C(=O)CCc4ccccc4)C3)cc2)c1)C1CCC1 (stereo not drawn) | -32 | / | ? | ? | 18µM* | -7%[8.37 µM]
COc1cc(C(CCN2CCN(c3ccccc3)CC2)c2c(OC)cc(OC)c3c(C)cc(=O)oc23)cc(OC)c1OC (stereo not drawn) | -40 | 2% | -8% | -28% | -10% | 4µM*
O=C(c1ccc2c(c1)OCO2)N1CCN(c2ccc(C(F)(F)F)cn2)CC1 | ? | -3% | -6% | -26% | 0% | ?
